About 83,000 compounds went through this panel and 20% of them were active in at least one assay; those are over-represented in the sample as a whole.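 Each cell line was grown in a 96-well plate and treated with one concentration of compound for 48 hours. Values below 10 were considered active.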 A number with no mark means an inactive call. Activity calls are given as the source filed them.

This is an account of results in PubChem BioAssay (NCI).

Among the test systems are NCI-H23 lung; NCI-H226 lung; NCI-H322M lung; HOP-62 NSCLC; NCI-H460 lung; HOP-92 NSCLC; NCI-H522 lung; A549/ATCC NSCLC; 786-0 renal; COLO 205 colon; DU-145 prostate; K-562 leukemia; MALME-3M melanoma; MDA-MB-231 breast; RXF 393 renal; SF-268 CNS; SF-295 CNS; SF-539 CNS; UACC-257 melanoma; M14 melanoma.
Experiment in all cases: NCI-60 one-dose screen, 48 h (100 = growth as untreated, 0 = no growth, -100 = all killed)
Common to all, as to conditions: 10 µM unless noted

`Cc1ccc(C2(C)NC(=O)N(CC(=O)Nc3cccc(C)c3)C2=O)cc1` (stereo not given): the growth with NCI-H23 lung is 96.5%; with NCI-H226 lung it was 84.5%; in the experiment on NCI-H322M lung, 102%; with HOP-62 NSCLC, 102%; in the experiment with NCI-H460 lung it was 97.8%; in the experiment with HOP-92 NSCLC it was 63.8%. For the same compound, the growth in the experiment on NCI-H522 lung was 77.2%; in the experiment with A549/ATCC NSCLC, 101%; in the experiment on 786-0 renal it was 104%; in the experiment on COLO 205 colon, 116%; in the experiment on DU-145 prostate, 110%; with K-562 leukemia, 112%. For the same compound, the growth is 100% in the experiment with MALME-3M melanoma; 99.4% in the experiment on MDA-MB-231 breast; 101% with RXF 393 renal; 104% with SF-268 CNS; 107% with SF-295 CNS; 103% with SF-539 CNS. Besides, the growth with UACC-257 melanoma is 101%; with M14 melanoma, 110%.

Regarding `CN1CCN(Cc2ccc(NC(=O)c3cc(C#Cc4cnc(N)c5ncccc45)n(C)n3)cc2C(F)(F)F)CC1`, the growth was 97.8% in the experiment on NCI-H23 lung; 115% with NCI-H226 lung; 127% in the experiment on NCI-H322M lung; 100% in the experiment with HOP-62 NSCLC; 9.09% (active) in the experiment on NCI-H460 lung; 103% in the experiment on HOP-92 NSCLC. Besides, the growth with NCI-H522 lung was 99.7%; with A549/ATCC NSCLC, 47.5%; with 786-0 renal, 9.92% (active); with COLO 205 colon, 115%; with DU-145 prostate, 83.9%; in the experiment on K-562 leukemia it was 1.62% (active). The growth is 79.9% with MALME-3M melanoma; 102% in the experiment with MDA-MB-231 breast; 69.3% with RXF 393 renal; 102% in the experiment on SF-268 CNS; 102% with SF-295 CNS; 70.5% in the experiment on SF-539 CNS. Moreover, the growth in the experiment on UACC-257 melanoma was 102%; in the experiment with M14 melanoma, 113%.

In the case of `CCOc1ccc(-c2cc(C3(S(=O)(=O)c4ccc(C)cc4)CC=CC3)on2)cc1`, the growth in the experiment with NCI-H23 lung was 73.2%; in the experiment with NCI-H226 lung it was 47.7%; in the experiment with NCI-H322M lung, 96.4%; with HOP-62 NSCLC, 85.9%; with NCI-H460 lung, 91.1%; with HOP-92 NSCLC it was 86.1%. The growth was 70.6% with NCI-H522 lung; 92.8% with A549/ATCC NSCLC; 102% in the experiment with 786-0 renal; 95.5% with COLO 205 colon; 101% in the experiment with DU-145 prostate; 70.9% in the experiment with K-562 leukemia. For the same compound, the growth in the experiment with MALME-3M melanoma was 83.6%; with MDA-MB-231 breast, 91.8%; in the experiment with RXF 393 renal, 93.6%; with SF-268 CNS it was 98.6%; with SF-295 CNS it was 90%; with SF-539 CNS, 98.6%. Also, the growth was 74.9% in the experiment with UACC-257 melanoma and 107% in the experiment on M14 melanoma.

With `COc1ccc(NC(=O)c2ccc(Cl)cc2Cl)cc1`, the growth in the experiment on NCI-H23 lung was 85.3%; in the experiment on NCI-H226 lung, 105%; with NCI-H322M lung, 103%; with HOP-62 NSCLC, 107%; in the experiment on NCI-H460 lung, 97.8%; in the experiment on HOP-92 NSCLC it was 104%. In addition, the growth was 97.1% with NCI-H522 lung; 96.5% in the experiment on A549/ATCC NSCLC; 93% in the experiment on 786-0 renal; 101% in the experiment on COLO 205 colon; 95.1% in the experiment with DU-145 prostate; 99% in the experiment on K-562 leukemia. In addition, the growth with MALME-3M melanoma is 104%; in the experiment with MDA-MB-231 breast, 109%; with RXF 393 renal it was 108%; in the experiment on SF-268 CNS, 100%; in the experiment on SF-295 CNS, 102%; in the experiment with SF-539 CNS it was 98.9%. For the same compound, the growth in the experiment on UACC-257 melanoma is 96.8%; with M14 melanoma it was 93.3%.

Take `O=c1oc2ccccc2cc1-c1nn(-c2ccccc2)cc1/C=N/Nc1nc(-c2ccccc2)c(N=Nc2ccccc2)s1`: the growth was 88.1% with NCI-H23 lung; 99.5% in the experiment with NCI-H226 lung; 105% in the experiment on NCI-H322M lung; 71.6% in the experiment on HOP-62 NSCLC; 73.5% in the experiment on NCI-H460 lung; 79.7% with HOP-92 NSCLC. The growth in the experiment on NCI-H522 lung is 41.5%; with A549/ATCC NSCLC, 50.1%; with 786-0 renal, 90.7%; with COLO 205 colon, 72.8%; in the experiment on DU-145 prostate it was 76.8%; in the experiment on K-562 leukemia it was 21.7%. In addition, the growth with MALME-3M melanoma is 77%; in the experiment with MDA-MB-231 breast, 68.8%; with RXF 393 renal, 98.1%; with SF-268 CNS it was 79.3%; with SF-295 CNS it was 70.9%; with SF-539 CNS it was 88.5%. Also, the growth was 86.5% with UACC-257 melanoma and 45.4% in the experiment with M14 melanoma.

Consider `CCn1c2ccccc2c2cc(C(O)c3cccc4ncccc34)ccc21` (stereo not given), for which the growth in the experiment on NCI-H23 lung is -42.3% (active); with NCI-H226 lung, 23.7%; with NCI-H322M lung it was 34.8%; in the experiment with HOP-62 NSCLC it was 32.8%; in the experiment on NCI-H460 lung it was 10.1%; in the experiment with HOP-92 NSCLC, 29.3%. Further, the growth with NCI-H522 lung was 8.82% (active); with A549/ATCC NSCLC, 20.7%; in the experiment with 786-0 renal, 6.42% (active); in the experiment with COLO 205 colon, -33.9% (active); in the experiment with DU-145 prostate, 8.08% (active); with K-562 leukemia, 8.65% (active). Also, the growth in the experiment with MALME-3M melanoma is 57.7%; with MDA-MB-231 breast, 24.3%; in the experiment with RXF 393 renal it was 40.6%; with SF-268 CNS, 28.6%; with SF-295 CNS, 18.4%; with SF-539 CNS, 6.53% (active). For the same compound, the values for the growth in the experiment with UACC-257 melanoma and in the experiment with M14 melanoma were 70.8% and -4.81% (active), respectively.

As to `Cc1[nH]c(C(=O)Nc2ccccc2OC2CCNC2)c(Cl)c1Cl` (stereo not given), the growth in the experiment with NCI-H23 lung was 87.1%; with NCI-H226 lung, 80.6%; in the experiment on NCI-H322M lung it was 92.1%; in the experiment with HOP-62 NSCLC, 78.7%; in the experiment with NCI-H460 lung it was 72.6%; in the experiment on HOP-92 NSCLC, 72.6%. In addition, the growth in the experiment with NCI-H522 lung is 60.7%; with A549/ATCC NSCLC, 101%; in the experiment with 786-0 renal, 68.9%; in the experiment with COLO 205 colon, 83.5%; with DU-145 prostate, 93.5%; in the experiment with K-562 leukemia, 52.2%. Moreover, the growth with MALME-3M melanoma was 97.5%; in the experiment with MDA-MB-231 breast, 54.4%; in the experiment on RXF 393 renal it was 76.8%; in the experiment on SF-268 CNS, 75.7%; with SF-295 CNS it was 95.5%; with SF-539 CNS, 85.6%. In addition, the growth in the experiment with UACC-257 melanoma was 107%; in the experiment on M14 melanoma it was 98.5%.
